{
  "source": "the supplement of paper PMC8728848",
  "binders": {"B1": {"name": "Jacalin (Artocarpus integrifolia) (protein)", "chain": "MAYSSLLSLSVLALLFSISSADTRKWFLANGINQNPIGIIEAAVGVSEDLLNLNGMEAKNDEQSGISQTVIVGPWGAKVSTSSNGKAFDDGAFTGIREINLSYNKETAIGDFQVVYDLNGSPYVGQNHKSFITGFTPVKISLDFPSEYIMEVSGYTGNVSGYVVVRSLTFKTNKKTYGPYGVTSGTPFNLPIENGLIVGFKGSIGYWLDYFSMYLSL"}},
  "test_in_all_cases": "glycan array binding signal (z-score within array); higher = stronger binding",
  "conditions_in_all_cases": "glycan notation: IUPAC condensed, linker removed",
  "key": {"Fuc(a1-2)Gal(b1-3)GalNAc": {"biological_target": "Fuc(a1-2)Gal(b1-3)GalNAc", "summary_of_the_method": "(§1)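 The Consortium for Functional Glycomics database supplied 3228 glycan arrays, of which those lacking an available protein sequence were dropped. The binding signal, a within-array Z-score, was averaged across arrays of the same protein sequence and across linkers. Negative scores can be read as non-binding.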"}, "Fuc(a1-2)Gal(b1-4)Glc6S": {"biological_target": "Fuc(a1-2)Gal(b1-4)Glc6S", "summary_of_the_method": "as §1"}, "[1]": {"biological_target": "Fuc(a1-2)Gal(b1-4)GlcNAc(b1-3)GalNAc", "summary_of_the_method": "as §1"}, "[2]": {"biological_target": "Fuc(a1-2)Gal(b1-4)[Fuc(a1-3)]GlcNAc(b1-2)[Fuc(a1-2)Gal(b1-4)[Fuc(a1-3)]GlcNAc(b1-4)]Man(a1-3)[Fuc(a1-2)Gal(b1-4)[Fuc(a1-3)]GlcNAc(b1-2)Man(a1-6)]Man(b1-4)GlcNAc(b1-4)GlcNAc", "summary_of_the_method": "as §1"}, "[3]": {"biological_target": "Fuc(a1-2)[Gal(a1-3)]Gal(b1-3)GlcNAc(b1-2)Man(a1-3)[Fuc(a1-2)[Gal(a1-3)]Gal(b1-3)GlcNAc(b1-2)Man(a1-6)]Man(b1-4)GlcNAc(b1-4)[Fuc(a1-6)]GlcNAc", "summary_of_the_method": "as §1"}, "[4]": {"biological_target": "Fuc(a1-2)[Gal(a1-3)]Gal(b1-3)GlcNAc(b1-6)GalNAc", "summary_of_the_method": "as §1"}, "[5]": {"biological_target": "Fuc(a1-2)[Gal(a1-3)]Gal(b1-4)GlcNAc(b1-2)Man(a1-3)[Fuc(a1-2)[Gal(a1-3)]Gal(b1-4)GlcNAc(b1-2)Man(a1-6)]Man(b1-4)GlcNAc(b1-4)[Fuc(a1-6)]GlcNAc", "summary_of_the_method": "as §1"}, "[6]": {"biological_target": "Fuc(a1-2)[Gal(a1-3)]Gal(b1-4)GlcNAc(b1-3)[Fuc(a1-2)[Gal(a1-3)]Gal(b1-4)GlcNAc(b1-6)]GalNAc", "summary_of_the_method": "as §1"}, "[7]": {"biological_target": "Fuc(a1-2)[Gal(a1-3)]Gal(b1-4)GlcNAc(b1-6)GalNAc", "summary_of_the_method": "as §1"}, "[8]": {"biological_target": "Fuc(a1-2)[GalNAc(a1-3)]Gal(b1-4)GlcNAc(b1-2)Man", "summary_of_the_method": "as §1"}, "[9]": {"biological_target": "Fuc(a1-2)[GalNAc(b1-3)]Gal", "summary_of_the_method": "as §1"}, "[10]": {"biological_target": "Fuc(a1-3)[Gal(b1-4)]Glc6S", "summary_of_the_method": "as §1"}, "[11]": {"biological_target": "Fuc(a1-3)[Gal(b1-4)]GlcNAc(b1-2)Man(a1-3)[Fuc(a1-3)[Gal(b1-4)]GlcNAc(b1-2)Man(a1-6)]Man(b1-4)GlcNAc(b1-4)GlcNAc", "summary_of_the_method": "as §1"}, "[12]": {"biological_target": "Gal(a1-3)Gal(b1-4)[Fuc(a1-3)]GlcNAc", "summary_of_the_method": "as §1"}, "[13]": {"biological_target": "Gal(b1-3)GlcNAc(b1-3)Gal(b1-4)Glc", "summary_of_the_method": "as §1"}, "[14]": {"biological_target": "Gal(b1-3)GlcNAc(b1-3)Gal(b1-4)GlcNAc(b1-2)[Gal(b1-3)GlcNAc(b1-3)Gal(b1-4)GlcNAc(b1-6)]Man(a1-6)[Gal(b1-3)GlcNAc(b1-3)Gal(b1-4)GlcNAc(b1-2)Man(a1-3)]Man(b1-4)GlcNAc(b1-4)[Fuc(a1-6)]GlcNAc", "summary_of_the_method": "as §1"}, "[15]": {"biological_target": "Gal(b1-4)GlcNAc(b1-3)Gal(b1-4)GlcNAc(b1-3)Gal(b1-4)GlcNAc(b1-3)Gal(b1-4)GlcNAc(b1-2)Man(a1-3)[Gal(b1-4)GlcNAc(b1-3)Gal(b1-4)GlcNAc(b1-3)Gal(b1-4)GlcNAc(b1-3)Gal(b1-4)GlcNAc(b1-2)Man(a1-6)]Man(b1-4)GlcNAc(b1-4)[Fuc(a1-6)]GlcNAc", "summary_of_the_method": "as §1"}, "[16]": {"biological_target": "Gal(b1-4)GlcNAc(b1-3)Gal(b1-4)GlcNAc(b1-6)[Gal(b1-3)]GalNAc", "summary_of_the_method": "as §1"}, "Gal3S(b1-3)GalNAc": {"biological_target": "Gal3S(b1-3)GalNAc", "summary_of_the_method": "as §1"}, "[17]": {"biological_target": "GalNAc(a1-3)GalNAc(b1-3)Gal(a1-4)Gal(b1-4)Glc", "summary_of_the_method": "as §1"}, "GalNAc(b1-3)GalNAc": {"biological_target": "GalNAc(b1-3)GalNAc", "summary_of_the_method": "as §1"}},
  "note": "This is one part of a sample in which the strongest signals are shown more often than they occur.",
  "data": [
    {"binder": "B1", "values": [
      {"measurement": "glycan array binding signal (z-score)", "setting": "Fuc(a1-2)Gal(b1-3)GalNAc", "value": 0.218},
      {"measurement": "glycan array binding signal (z-score)", "setting": "Fuc(a1-2)Gal(b1-4)Glc6S", "value": -0.249},
      {"measurement": "glycan array binding signal (z-score)", "setting": "[1]", "value": 0.829},
      {"measurement": "glycan array binding signal (z-score)", "setting": "[2]", "value": -0.131},
      {"measurement": "glycan array binding signal (z-score)", "setting": "[3]", "value": -0.249},
      {"measurement": "glycan array binding signal (z-score)", "setting": "[4]", "value": -0.265},
      {"measurement": "glycan array binding signal (z-score)", "setting": "[5]", "value": -0.211},
      {"measurement": "glycan array binding signal (z-score)", "setting": "[6]", "value": -0.332},
      {"measurement": "glycan array binding signal (z-score)", "setting": "[7]", "value": -0.217},
      {"measurement": "glycan array binding signal (z-score)", "setting": "[8]", "value": -0.29},
      {"measurement": "glycan array binding signal (z-score)", "setting": "[9]", "value": 0.341},
      {"measurement": "glycan array binding signal (z-score)", "setting": "[10]", "value": -0.23},
      {"measurement": "glycan array binding signal (z-score)", "setting": "[11]", "value": -0.259},
      {"measurement": "glycan array binding signal (z-score)", "setting": "[12]", "value": -0.268},
      {"measurement": "glycan array binding signal (z-score)", "setting": "[13]", "value": -0.279},
      {"measurement": "glycan array binding signal (z-score)", "setting": "[14]", "value": -0.084},
      {"measurement": "glycan array binding signal (z-score)", "setting": "[15]", "value": 0.12},
      {"measurement": "glycan array binding signal (z-score)", "setting": "[16]", "value": 0.001},
      {"measurement": "glycan array binding signal (z-score)", "setting": "Gal3S(b1-3)GalNAc", "value": 1.89},
      {"measurement": "glycan array binding signal (z-score)", "setting": "[17]", "value": -0.256},
      {"measurement": "glycan array binding signal (z-score)", "setting": "GalNAc(b1-3)GalNAc", "value": 3.34}
    ]}
  ]
}
